Among the data in PubChem BioAssay (EPA / NIEHS) are AC50 and outcome values, retold here.

Several values for one entry are separate records, joined by “and”; a condition that tells them apart may be missing. Equal entries are not always repeated. Inconclusive results are not listed. A structure can be active in one record and inactive in another. Activity calls are given as the source filed them. How the source made its calls, unless noted: active means hit-call score of the fitted dose curve at least 0.9, where 1 is the maximum; inactive means score below 0.9.

Experiment [1] can be described thus: CCTE_Shafer_MEA_dev_active_electrodes_number: CCTE's Neural Network Formation Assay for Number of Active Electrodes, Shafer Lab (AID 2284040; active means hit-call score of the fitted dose curve at least 0.9, where 1 is the maximum;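 further: potency for loss of active electrodes versus DMSO so lower counts are hits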). The gist of the method:
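Developing rat cortical networks on MEAs, exposed DIV 0–12. Value is the AUC of active-electrode counts (≥5 spikes/min) from days 5, 7, 9, 12, relative to DMSO.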

Experiment [2] in a line: CCTE_Shafer_MEA_dev_burst_rate: CCTE's Neural Network Formation Assay for Burst Rate, Shafer Lab (AID 2284042).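 On AC50: potency for loss of burst rate below DMSO control.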 The procedure, abridged:
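Rat primary cortical cultures on PEI/laminin MEA; compound from plating, re-dosed at DIV 5, 9 media change. Single-electrode bursts/recording length, well mean of active electrodes; AUC over DIV 5–12 recordings; loss-of-signal vs DMSO.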

Experiment [3] can be described thus: CCTE_Shafer_MEA_dev_bursting_electrodes_number: CCTE's Neural Network Formation Assay for Number of Bursting Electrodes, Shafer Lab (AID 2284043; active means hit-call score of the fitted dose curve at least 0.9, where 1 is the maximum;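 further: potency is for loss of bursting electrodes relative to DMSO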). The gist of the method: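 Rat cortical primary neurons, 48-well MEA, 16 electrodes/well; dosing DIV 0–12, re-dosed with full media change DIV 5, 9. Recordings DIV 5/7/9/12, AxIS adaptive spike detector; bursting electrode = ≥1 burst/2 min. AUC across days; loss of signal vs DMSO.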

Experiment [4] is described as follows: CCTE_Shafer_MEA_dev_per_burst_interspike_interval: CCTE's Neural Network Formation Assay for Burst Interspike Interval, Shafer Lab (AID 2284044).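 Further: mean spike spacing inside bursts as AUC over recordings on days 5 7 9 12.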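 On AC50: potency for a decrease of within-burst interspike interval below DMSO level.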 The gist of the method:
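Spontaneous activity of maturing rat cortical networks is recorded on DIV 5, 7, 9 and 12 under chronic compound exposure beginning at plating. Endpoint: burst interspike interval well-mean, collapsed into trapezoidal AUC and fitted in the negative direction relative to DMSO.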

Experiment [5] is described as follows: CCTE_Shafer_MEA_dev_burst_duration_mean: CCTE's Neural Network Formation Assay for Mean Burst Duration, Shafer Lab (AID 2284045). The gist of the method: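 Rat cortical cultures, 1.5 x 10^5 cells/well with laminin drop; continuous dosing days 0–12, media plus treatment refreshed DIV 5, 9. AxIS adaptive spike detection; mean single-electrode burst duration, AUC over four recordings, negative direction vs DMSO.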

The nature of experiment [6]: CCTE_Shafer_MEA_dev_interburst_interval_mean: CCTE's Neural Network Formation Assay for Mean Interburst Interval, Shafer Lab (AID 2284046).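 Further: well-mean interburst interval of bursting electrodes as AUC over four recording days; curve fitted for decrease in interburst interval relative to DMSO.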 The procedure, abridged: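 Rat cortical neurons, 1.5 x 10^5 cells/well, 48-well MEA; compound from day 0 through DIV 12, media and treatment renewed DIV 5/9. Recordings DIV 5, 7, 9, 12; well-mean interburst interval → trapezoidal AUC, loss direction vs DMSO.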

A short description of experiment [7]: CCTE_Shafer_MEA_dev_inter_network_spike_interval_mean: CCTE's Neural Network Formation Assay for Mean Inter-network Spike Interval, Shafer Lab (AID 2284047). The gist of the method:
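Primary rat cortical neurons on PEI-coated 48-well MEAs (16 electrodes/well) were exposed from plating day 0 to DIV 12, with dosing renewed at DIV 5 and 9. Recordings at DIV 5, 7, 9, 12 were collapsed by trapezoidal AUC, loss-of-signal fit vs DMSO.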

Experiment [8] can be described thus: CCTE_Shafer_MEA_dev_network_spike_number: CCTE's Neural Network Formation Assay for Number of Network Spikes, Shafer Lab (AID 2284048).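 Further: synchronized bursts across electrodes counted on days 5 7 9 12 and integrated as AUC.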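 On AC50: fit as a loss of signal meaning fewer network spikes than DMSO.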 The gist of the method: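 Rat cortical primary cultures on 48-well MEA (16 electrodes/well); continuous exposure DIV 0–12, full medium and treatment exchange DIV 5, 9. Readout: network spike count, AxIS adaptive detection, recordings DIV 5/7/9/12 collapsed to AUC; loss-of-signal fit, DMSO baseline.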

The nature of experiment [9]: CCTE_Shafer_MEA_dev_network_spike_peak: CCTE's Neural Network Formation Assay for Mean Number of Electrodes in Network Spike, Shafer Lab (AID 2284049).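 Further: fitted for loss of signal meaning fewer electrodes in network spikes than DMSO.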 The gist of the method:
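Network-spike peak electrode count from recordings on days 5, 7, 9 and 12 was combined as trapezoidal area under the curve. Rat cortical cultures were treated continuously from plating, with compound renewed at each feed (DIV 5, 9); fits versus DMSO.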

Experiment [10] in a line: CCTE_Shafer_MEA_dev_spike_duration_mean: CCTE's Neural Network Formation Assay for Mean Spike Duration, Shafer Lab (AID 2284051).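 Further: mean network spike duration pooled as area under curve over DIV 5 to 12 recordings; potency for a decrease in mean network spike duration versus DMSO.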 The gist of the method: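 Rat cortical primary cultures, 48-well MEA (16 electrodes/well); compound from plating, renewed DIV 5, 9. Network spike duration (AxIS adaptive detector) recorded DIV 5/7/9/12, combined as trapezoidal AUC; loss direction vs DMSO.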

Experiment [11] can be described thus: CCTE_Shafer_MEA_dev_per_network_spike_spike_number_mean: CCTE's Neural Network Formation Assay for Mean Number of Spikes in a Network Spike, Shafer Lab (AID 2284053).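 On AC50: fitted as decrease in spikes per network spike relative to DMSO.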 The gist of the method:
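Rat cortical primary cultures on 48-well MEA; compound from day 0, re-dosed with full media change DIV 5, 9. Recorded DIV 5, 7, 9, 12; spikes in 0.05 s window at network-spike peak ÷ total network spikes; AUC; loss vs DMSO.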

A short description of experiment [12]: CCTE_Shafer_MEA_dev_per_network_spike_spike_percent: CCTE's Neural Network Formation Assay for Percent of Spikes in a Network Spike, Shafer Lab (AID 2284054). The procedure, abridged:
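Read-out: percent of spikes falling in a 0.05 s window at network-spike peak, from spontaneous MEA recordings on days 5, 7, 9 and 12; trapezoidal AUC; loss of signal versus DMSO. Rat cortical cultures, compound present throughout.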

A short description of experiment [13]: CCTE_Shafer_MEA_dev_LDH: CCTE's Lactate Dehydrogenase Assay for Cytotoxicity in the Neural Network Formation Assay, Shafer Lab (AID 2284068; active means hit-call score of the fitted dose curve at least 0.9, where 1 is the maximum;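 further: exposure for twelve days from plating with re-dosing on DIV 5 and 9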). The gist of the method:
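Rat cortical primary neurons, MEA culture; dosing day 0–12, full medium plus compound exchange DIV 5, 9. Read-out: LDH enzyme activity, spectrophotometric. DMSO = negative control/baseline; signal loss → cytotoxicity.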

Experiment [14] in a line: CCTE_Shafer_MEA_acute_AB: CCTE's Alamar Blue Assay for Cytotoxicity in the Neural Acute Assay, Shafer Lab (AID 2284069; active means hit-call score of the fitted dose curve at least 0.9, where 1 is the maximum;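 further: active compounds lower the viability signal compared with DMSO wells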). The procedure, abridged: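 Read-out: resazurin fluorescence (ex 544, em 590 nm) after CTB reagent at 1:6 dilution in fresh media. Cells: primary rat cortical neuron networks, DIV 13 or 15, chemically exposed on MEA plates; DMSO as negative control/baseline.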

Experiment [15] can be described thus: CCTE_Shafer_MEA_dev_AB: CCTE's Alamar Blue Assay for Cytotoxicity in the Neural Network Formation Assay, Shafer Lab (AID 2284083; active means hit-call score of the fitted dose curve at least 0.9, where 1 is the maximum;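 further: resazurin reduction fluorescence as viability of cultured neurons; twelve days of exposure from plating with re-dosing on DIV 5 and 9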). The procedure, abridged:
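Rat cortical primary cultures, 1.5 x 10^5 cells/well on MEA; continuous compound exposure over 12 days of network development, re-dosed with full medium change DIV 5 and 9. Alamar Blue fluorescence; loss of signal = cytotoxicity vs DMSO baseline.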

The nature of experiment [16]: UKN5_HCS_SBAD2_cell_viability: Viability Assessment in the University of Konstanz (UKN) Leist Lab Neurite Outgrowth Assay in human iPSC-derived immature Dorsal Root Ganglia Neurons (UKN5) (AID 2284056). The procedure, abridged:
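iPSC-derived immature peripheral neurons (SBAD2) seeded on Matrigel with CHIR99021, SU5402 and DAPT, dosed 1 h later for 24 h. Viability from Hoechst H-33342 and calcein-AM live staining, high-content imaging; bidirectional fit versus DMSO.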

Experiment [17] in a line: UKN5_HCS_SBAD2_neurite_outgrowth: University of Konstanz (UKN) Leist Lab Neurite Outgrowth Assay in human iPSC-derived immature Dorsal Root Ganglia Neurons (UKN5) (AID 2284070). Particulars: actives raise or lower the signal. The procedure, abridged:
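Cryopreserved SBAD2 peripheral neurons were seeded at 100.000 cells/cm2 in N2-S/KSR medium containing CHIR99021, SU5402 and DAPT, then exposed to compounds for 24 h. Neurite area from calcein-AM high-content imaging was fitted bidirectionally against DMSO.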

A short description of experiment [18]: CCTE_Deisenroth_AIME_384WELL_CTox_Inactive: Cytotoxicity Assessment (CTOX) in CCTE's 384-well Estrogen Receptor Transactivation Assay without AIME metabolic competence (metabolism negative), Deisenroth Lab (AID 2284039; active means hit-call score of the fitted dose curve at least 0.9, where 1 is the maximum;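 further: cell viability via live-cell protease substrate cleaved to fluorescent probe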). The gist of the method: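 VM7Luc4E2 human breast cells received conditioned medium from a 2 h incubation of chemical with alginate-water microspheres (no S9), then were exposed 24 h. Viability was read as protease-substrate cleavage to a fluorescent probe; loss of signal was fitted bidirectionally over 0.002–200 uM.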

Another experiment relates to DIO2 (gene 1734). The experiment in a line: CCTE_GLTED_hDIO2: CCTE's human Deiodinase 2 (DIO2) Inhibition Assay, Great Lakes Toxicology and Ecology Division (GLTED) Lab (AID 2284050; active means hit-call score of the fitted dose curve at least 0.9, where 1 is the maximum). The gist of the method:
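Readout: absorbance from Sandell-Kolthoff detection of free iodide released by human DIO2 during a 3 h incubation with chemical. Cell-free format, n=3; activity fitted relative to DMSO negative control.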

A further experiment deals with DIO3 (gene 1735). The experiment is described as follows: CCTE_GLTED_hDIO3: CCTE's human Deiodinase 3 (DIO3) Inhibition Assay, Great Lakes Toxicology and Ecology Division (GLTED) Lab (AID 2284055; active means hit-call score of the fitted dose curve at least 0.9, where 1 is the maximum;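 on AC50: potency is for inhibition seen as loss of released iodide signal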). The gist of the method: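 hDIO3 (adenovirus-expressed) + test chemical, 3 h incubation; free iodide quantified by Sandell-Kolthoff reaction, absorbance read-out. DMSO negative control, n=3.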

One may read the AC50 as the concentration giving half of the maximal activity seen. Take `ClC1(Cl)C2(Cl)C3(Cl)C4(Cl)C(Cl)(Cl)C5(Cl)C3(Cl)C1(Cl)C5(Cl)C24Cl` (configuration not stated): the AC50 was 2.07 µM (active) in experiment [1]; 2.64 µM (active) in [2]; 1.62 µM (active) in experiment [3]; 1.58 µM (active) in [4]; 3.37 µM (active) in experiment [6]; 888 nM (active) in experiment [8]. Further, the AC50 in [9] was 2.32 µM (active); in experiment [10], 2.35 µM (active); in experiment [11], 2.68 µM (active); in [12], 2.32 µM (active); in experiment [13], 1.92 µM (active); in experiment [15], 2.83 µM (active). The outcome in [5], in [7] and in experiment [14] was inactive.
Consider `COC(=O)Cc1ccccc1`, for which the call in experiment [14] was inactive.
On to `CCC(=O)C(CC(C)N(C)C)(c1ccccc1)c1ccccc1` (configuration not stated), for which the AC50 was 3.55 µM (active) in experiment [1]; 4.16 µM (active) in experiment [2]; 4.45 µM (active) in experiment [3]; 6.65 µM (active) in [4]; 4.24 µM (active) in experiment [6]; 4.26 µM (active) in experiment [9]. Further, the half-maximal activity concentration (AC50) was 3.49 µM (active) in [10], 3.36 µM (active) in experiment [11], 7.25 µM (active) in experiment [12] and 7.25 µM (active) in experiment [13]. The compound was called inactive in [5], in experiment [7], in experiment [8], in [14] and in experiment [15].
Regarding `CCOP(=S)(OCC)Oc1nc(Cl)c(Cl)cc1Cl`, the AC50 is 22.5 µM (active) and 6.77 µM (active) and 22.1 µM (active) in experiment [1]; 17.1 µM (active) in experiment [2]; 23.2 µM (active) and 4.58 µM (active) and 21.5 µM (active) in experiment [3]; 15.7 µM (active) and 5.07 µM (active) in experiment [4]; 15.2 µM (active) and 15 µM (active) in experiment [6]; 23 µM (active) and 3.97 µM (active) in experiment [8]. The AC50 in experiment [9] is 23 µM (active) and 10 µM (active) and 23.1 µM (active); in experiment [10], 23 µM (active) and 15 µM (active) and 21.7 µM (active); in experiment [11] it was 22.1 µM (active) and 23.9 µM (active); in experiment [12], 23.4 µM (active) and 20.2 µM (active); in experiment [13] it was 13.2 µM (active) and 13.7 µM (active) and 24.3 µM (active); in [15] it was 18.2 µM (active) and 22.5 µM (active) and 24 µM (active). In addition, the compound was called inactive in experiment [2], in experiment [4], in [5], in [6], in experiment [7] and in [8]. The compound was called inactive in experiment [11], in experiment [12], in experiment [16] and in [17].
`C[C@]12CCC(=O)C[C@@H]1CC[C@@H]1[C@@H]2CC[C@]2(C)[C@@H](O)CC[C@@H]12`: the compound was called inactive in experiment [14].
Take `CC(C)(c1ccccc1)c1ccc(O)c(C(C)(C)c2ccccc2)c1`: the results for the concentration at half-maximal activity (AC50) (in experiment [18]; in the experiment on DIO2 (gene 1734); in the experiment with DIO3 (gene 1735)) were 64.6 µM (active), 91.9 µM (active) and 17.3 µM (active), respectively. Moreover, in experiment [14], the compound was called inactive.
On to `Clc1ccc(COC(Cn2ccnc2)c2ccc(Cl)cc2Cl)cc1` (configuration not stated), for which, in the experiment on DIO2 (gene 1734), the AC50 was 95.2 µM (active). In the experiment on DIO3 (gene 1735), the compound was classed as inactive.
For the compound `CC12CC1(C)C(=O)N(c1cc(Cl)cc(Cl)c1)C2=O` (configuration not stated), the outcome in the experiment on DIO2 (gene 1734) and in the experiment on DIO3 (gene 1735) was inactive.
